Screens deposited in PubChem BioAssay by ICCB-Longwood Screening Facility, Harvard Medical School.
The full list was thinned out, with hits kept by preference.
HCMV NEC inh = disrupts HCMV UL50-UL53 complex binding; inhibition, % (concentration not given with the values); 190,000 tested, 0.15% active; AID 1918969; HTRF UL50-UL53 interaction, normalized percent inhibition; in the data active = inhibition above about 27%, passing the limit was not always enough
S aureus helic = blocks Staphylococcus aureus DNA helicase; purified S. aureus helicase, fluorescence unwinding assay; inhibition, % (concentration not given with the values); 120,000 tested, 0.05% active; in the data active = inhibition above about 25%, passing the limit was not always enough;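 also: 0% = mean of negative control wells and 100% = mean of positive control wells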
Sa growth inh = S. aureus growth inhibition; relative growth, % (no concentration beside the values); 170,000 tested, 0.53% active; S. aureus RN4220 growth, OD600, 20 h, 42 °C; stronger effect = lower value;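 active = relative growth at most 50% at the other temperature and 20+ points below 30 °C, or under 10% at both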
Starred values were filed as active, the others as inactive; nt = not tested or not shown.

SMILES	HCMV NEC inh	S aureus helic	Sa growth inh
Cc1nc(-c2c[nH]c(C(=O)O)c2)cs1	-44	49*	71
CCCCN(CC)c1nc(N)c2c(N)nc(SCC(=O)O)cc2c1C#N	4	-15	6.2*
CCn1cc(C(=O)O)c(=O)c2cc(F)c(N3CCN(C(=S)NC)CC3)cc21	0	10	64
CCOc1ccccc1NC(=O)c1cn(C2CCCCC2)c(=O)c2c1c1ccccc1n2C	54*	nt	103
COc1cc(OC)cc(-c2nc3ccccc3c(=O)n2NC(=O)c2ccc(Br)cc2)c1	-12	nt	nt
O=C(NCc1ccc2c(c1)OCO2)c1ccc2noc(-c3ccc(Cl)cc3)c2c1	-22	nt	nt
CCc1ccc2c(CC(=O)N(C)Cc3ccccc3OC)coc2c1	-20	-8	80
COc1ccc(CNc2cc(C)nc3ccc(OC)cc23)cc1	-2	-11	75
COc1ccc(/C=C2/C(=O)NC(=O)N(c3ccc(Br)cc3)C2=O)c(OC)c1	-3	nt	nt
O=C(CSCc1ccccc1Cl)NCc1cccs1	-12	6	98
COc1nc(OCC#N)nc(N(C)C)n1	3	4	96
CNC(=S)NCCc1c(C)[nH]c2ccccc12	nt	21	84
O=C(/C=C/c1cccc(Br)c1)N1CCCC1	-37	10	98
Cc1cc(NS(=O)(=O)c2ccc(NS(=O)(=O)CC34CCC(CC3=O)C4(C)C)cc2)no1 (stereo unspecified)	-15	-5	49*
C[C@@H](O)[C@H]1C(=O)N2C(C(=O)O)=C(SCCN=CN)C[C@H]12	-34	nt	29*
Cc1[nH]n(-c2ccccc2)c(=O)c1/C=N/O	-35	17	80
N#C/C(C(N)=O)=C1/C(=O)Nc2ccc(Br)cc21	-18	12	9.1*
CO[C@H]1/C=C/O[C@@]2(C)Oc3c(C)c(O)c4c(O)c(c(/C=N/N5CCN(C)CC5)c(O)c4c3C2=O)NC(=O)/C(C)=C\C=C\[C@H](C)[C@H](O)[C@@H](C)[C@@H](O)[C@@H](C)[C@H](OC(C)=O)[C@@H]1C	-90	nt	1.6*
COC1(NS(=O)(=O)c2ccc(C)cc2)C(C)=CC(=O)C=C1C	0	23	1.7*
O=S(=O)(c1cc(Cl)ccc1Cl)N1CCCCC1	-30	nt	109
CCN(Cc1ccccc1)C(=O)Nc1c[nH]c2ccccc12	-60	-13	3.6*
COc1ccc(S(=O)(=O)N2CCOCC2)cc1-c1nnc2c3ccccc3c(C)nn12	54*	7	115
Cc1ccc2[nH]c(C)cc(=S)c2c1	-103	1	5.8*
O=C(Nc1cccc(-c2nnc3n2CCCCC3)c1)C1=CN2CCS(=O)(=O)N=C2C=C1	5	-5	107
CC1=C(C(=O)OC2CCCN(C)C2)C2(O)C(=O)c3ccccc3C2(O)N1 (stereo unspecified)	-22	nt	92
SMILES	HCMV NEC inh	S aureus helic	Sa growth inh
Cc1cc(N=Cc2c(O)ccc3ccccc23)no1	103*	10	96
CC(=O)NC(C)c1nc(-c2ccccc2C)no1 (stereo unspecified)	8	nt	nt
CO[C@@]12[C@@H]3NC3CN1C1=C(C(=O)C(N)=C(C)C1=O)[C@@H]2COC(N)=O (stereo partly specified)	-104	nt	0.2*
O=C(CSc1ccc(Cl)cc1)c1ccc[nH]1	-14	11	113
CC(OC(=O)C1CCN(c2ccc(C(F)(F)F)cn2)CC1)C(=O)N(C)c1ccccc1 (stereo unspecified)	0	2	105
O=C(/C=C/c1ccc(F)cc1)Nc1ccc(S(=O)(=O)N2CCCC2)cc1	-6	26	nt
N#C[C@@H]1C[C@@](C#N)(C(=O)c2ccccc2)[C@H]2C=Cc3ccccc3N12	-38	-2	5.3*
CCCN(C(=O)Cc1c(C(=O)O)[nH]c2ccc(Cl)cc12)c1ccc(OCC)cc1	-4	nt	29*
COC(=O)C1=C(C)NC2=C(C(=O)CC(c3ccc(OC)c(OC)c3)C2)C1c1ccccc1Br (stereo unspecified)	-5	nt	nt
Cc1nn(-c2ccccc2)c(C)c1-c1nc2ccccc2[nH]c1=O	-53	-8	105
CCOc1ccc(-c2c(C#N)c(N)nc(SCC#N)c2C#N)cc1	-11	-20	nt
c1c(SSc2cn3c(n2)CCC3)nc2n1CCC2	-14	3	-0.6*
C/C(=N\NC(N)N)C1CCCCCCCCCCC1	-22	0	-0.4*
NC(=O)c1ccsc1NC(=O)Cc1ccc(S(=O)(=O)N2CCOCC2)s1	-29	-9	96
FC(F)(F)C1(C(F)(F)F)N=C(N2CCOCC2)OC(N2CCOCC2)=N1	-15	9	81
O=C1CSCC(=O)N1c1ccc(Cl)cc1	-25	-3	100
COc1cc(/C=C2/C(=O)ON=C2C)cc(Cl)c1OCc1ccc(C)cc1	nt	8	84
Cc1ccc(CN(C)c2nc(-c3cccnc3)nc3sc4c(c23)CCCC4)o1	-31	-6	2.1*
Cc1cccc(Cn2nnc3c(=O)[nH]c(C4CCCN(C(=O)c5ccccc5Cl)C4)nc32)c1 (stereo unspecified)	-6	nt	93
CCC(C)(C)NC(=O)CCc1ccc(S(=O)(=O)N2CCOCC2)cc1	-19	27	100
Cc1nc(-c2cccs2)cs1	-20	17	76
COc1cccc(OC)c1Cn1nnc2c(=O)[nH]c(C3CCN(C(=O)c4ccccc4)CC3)nc21	11	nt	11
Oc1ccccc1C=Nc1cccc(N=Cc2ccccc2O)c1	nt	1	109
CC(O)[C@@H]1C(=O)N2C(C(=O)O)=C(SC3CNC(CNS(N)(=O)=O)C3)C(C)[C@@H]12 (stereo partly specified)	-26	nt	nt
O=c1[nH]c(NCCO)c(I)c(=O)[nH]1	67*	18	102
SMILES	HCMV NEC inh	S aureus helic	Sa growth inh
COc1ccc(NC(=O)c2nnc(C(=O)NCC3CCCO3)s2)cc1 (stereo unspecified)	-13	nt	nt
CCCC(C)C(=O)Nc1nc2ccccc2s1 (stereo unspecified)	-11	17	100
CCCn1cnc2cc(NCc3ccncc3)ccc21	nt	10	79
N#C/C(=C(/O)COc1ccccc1)c1nc2ccccc2s1	-6	12	81
Cc1[nH]c(=O)[nH]c(=O)c1S(=O)(=O)NCCO	-10	nt	nt
CCC[C@@H]1C[C@@H](C(=O)N[C@@H]([C@H]2O[C@H](SC)[C@H](O)[C@@H](O)[C@H]2O)[C@H](C)Cl)N(C)C1	-32	nt	-0.8*
CCCCC(=O)NC(c1ccco1)c1cc(Cl)c2cccnc2c1O (stereo unspecified)	-22	-25	20*
CCC1CCCCN1C(=O)Cn1cc(S(=O)(=O)N(C)C)ccc1=O (stereo unspecified)	-12	29*	97
Cc1ccc2cccc(OC(=O)c3ccccc3F)c2n1	-11	19	nt
Cc1cccc(NS(=O)(=O)c2cc(C(=O)N3CCCC3)cs2)c1C	-39	nt	nt
Cc1c(Sc2nc3ccccc3[nH]2)c(=O)[nH]c2cc3c(cc12)OCO3	-35	-12	92
COCc1cc(=O)n2[nH]cc(-c3ccc(Cl)cc3)c2n1	-6	17	113
Cc1cccc(NC(=O)c2oc3ccccc3c2NC(=O)c2cc(-c3ccccc3)on2)c1	-22	nt	nt
CC(NC(=O)COc1cccc(-n2cnnn2)c1)c1ccc2c(c1)OCO2 (stereo unspecified)	-23	-3	81
Cc1ccccc1C(=O)On1c(-c2ccc(Cl)c([N+](=O)[O-])c2)nc2ccccc2c1=O	-22	nt	nt
O=C(Nc1ccc2c(c1)OCO2)c1nnc(C2CCCN2C(=O)C2CCC2)s1 (stereo unspecified)	-28	nt	nt
N=c1n(CCN2CCCCC2)c2ccccc2n1CC(O)COc1ccc(Cl)cc1Cl (stereo unspecified)	10	nt	0.3*
Cc1nnc(SCCCCSc2nnc(C)n2N)n1N	26	13	94
COCC(=O)N(Cc1nc2nc(C)cc(=O)n2[nH]1)c1ccc(Cl)cc1	-2	nt	nt
Cc1ccc(O)c(C=Nc2cc(C)on2)c1	-9	nt	114
O=S(=O)(c1ccc(NCCc2c[nH]c3ccccc23)nn1)C1CCCCC1	-3	nt	nt
Cn1nccc1NC(=O)Nc1ccc(Cl)cc1	66*	-12	99
